Rows were chosen to be rich in hits. Some 3.5% of all compounds tested hit in one or more screens of this group.
FadD28 binding – blocks FadD28 binding to the bisubstrate probe. fluorescence polarization. inhibition, % at 12.5 µM. actives 0.22% (n = 360,000); in the data active = inhibition above about 8.5%, passing the limit was not always enough; inconclusive = no clear call, values can overlap the other calls
GDH-TPI counter – GDH-TPI coupled enzyme inhibition counter-screen. actives 1.2% (n = 360,000). GDH-TPI coupled enzyme counterscreen, NADH absorbance. inhibition, % at 4.8 µM; in the data active = inhibition above about 30%
Mtb FBA inh – inhibits M. tuberculosis FBA enzyme; P9WQA3; inhibition, % at 1 µM; AID 588726; purified M. tuberculosis FBA, fluorescence read-out; actives 2.3% (n = 360,000); in the data active = inhibition above about 27%
Target sequence (P9WQA3 whole entry, looked up): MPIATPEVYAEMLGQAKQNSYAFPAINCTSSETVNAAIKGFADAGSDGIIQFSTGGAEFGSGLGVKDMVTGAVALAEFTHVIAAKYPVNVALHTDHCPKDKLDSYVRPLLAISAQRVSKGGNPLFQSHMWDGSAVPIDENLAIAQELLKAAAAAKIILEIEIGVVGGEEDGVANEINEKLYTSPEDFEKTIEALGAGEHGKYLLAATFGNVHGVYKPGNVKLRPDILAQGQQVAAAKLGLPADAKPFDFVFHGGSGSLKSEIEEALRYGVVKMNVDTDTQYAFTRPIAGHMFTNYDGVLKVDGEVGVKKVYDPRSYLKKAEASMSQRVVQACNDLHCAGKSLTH
Rv3671c inh – inhibitors of M. tuberculosis serine protease Rv3671c; inhibition, % at 5.96 µM; P9WHR9; actives 0.048% (n = 320,000); in the data active = inhibition above about 38%;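 also: extracellular domain of Rv3671c used as enzyme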
Mtb hypoxia rep – reduces hypoxia-regulated biosensor signal in M. tuberculosis | fluorescence inhibition, % (no concentration beside the values) | M. tuberculosis hypoxia-regulated fluorescent reporter, fluorescence | actives 0.1% (n = 300,000) | AID 1159583; in the data active = fluorescence inhibition mostly above about 23%, no sharp cut-off; inactive = mostly below about 17%
Mtb UGM inh – Mtb UDP-galactopyranose mutase inhibition; P9WIQ1; purified UGM, fluorescence polarization probe displacement; inhibition, % at 10 µM; actives 0.06% (n = 320,000); AID 504406; in the data active = inhibition above about 10%, passing the limit was not always enough; inconclusive = no clear call, values can overlap the other calls
A number is an active result; - = inactive; ? = inconclusive; . = no result shown; + = active, no number.

SMILES	FadD28 binding	GDH-TPI counter	Mtb FBA inh	Rv3671c inh	Mtb hypoxia rep	Mtb UGM inh
CCCc1nnc(NC(=O)c2oc3ccccc3c2COCC)s1	-	-	-	.	-	.
Cc1ccc(C(=O)N/N=C\c2ccc(Br)o2)o1	-	58	-	-	.	-
Nc1nc2ccccc2n1C(=O)c1cccs1	-	61	-	-	.	-
CCC(C)C(NC(=O)OC(C)(C)C)c1cn(C(Cc2ccc(O)cc2)C(=O)N2CCN(C(=O)OC(C)(C)C)CC2)nn1 (stereo not given)	.	.	.	.	-	.
N#C/C(=C\c1ccc[nH]1)C(=O)NCC1CCCO1 (stereo not given)	-	35	-	-	-	-
CCCCOCCCn1c(N)c(C(=O)OCCOC)c2nc3ccccc3nc21	-	-	134	-	.	-
O=C1CSC(=S)N1/N=C/c1cccnc1	-	57.2	-	-	.	-
COc1cc(C(=O)Oc2ccc(C=NNC(=O)c3ccncc3)cc2)cc(OC)c1OC	.	.	.	.	-	.
CCn1c(C)nc2cc(C(=O)N/N=C/c3ccc(N4CCOCC4)cc3)ccc21	-	34	-	-	.	-
CCOC(=O)CCSc1nc(C)c2cc(C)c(C)cc2n1	-	-	-	-	-	-
COC(=O)[C@]1(C)NC(c2ccc(-c3cccc(Cl)c3)cc2)C2C(=O)N(C)C(=O)C21 (stereo not given in full)	.	.	.	.	-	.
CC(C)(C)S(=O)(=O)C(C#N)=NNc1ccc(S(C)(=O)=O)cc1	.	.	.	.	-	.
Cc1ccc(/C=N/NC(=O)c2nnn(-c3nonc3N)c2CSc2ccccc2)cc1	-	-	-	-	.	-
O=C(NN=Cc1ccc(F)cc1)c1ccc(-n2cnnn2)cc1	.	.	.	.	-	.
O=C(C[n+]1ccccc1)NN=Cc1c(F)cccc1Cl	.	.	.	.	-	.
Cn1cc(/C=N/NC(=O)c2cccc([N+](=O)[O-])c2)c2ccccc21	-	37	-	-	.	-
COc1ccc(C=NNC(=O)Nc2cccc3nsnc23)cc1	.	.	.	.	-	.
COc1ccccc1C=NNc1nc(C)cc(=O)[nH]1	-	37	-	.	.	.
Cc1sc2ncnc(N3CCC(C(=O)Nc4nnc(SCc5ccccc5F)s4)CC3)c2c1C	-	-	138.1	-	-	-
O=C(Cc1ccccc1)NNc1c2ccccc2nc2ccccc12	-	-	-	-	-	-
CC(=O)OCC(=O)Nc1ccc(N=Nc2ccccc2)cc1	-	37	-	-	-	-
CCCCCc1nc2c(=O)n(C)c3ccccc3c2o1	-	-	-	-	-	-
C#CCOCCOCCOCCNc1nc(N2CCN(C(=O)C(CCCCN)n3cc(C(N)CO)nn3)CC2)nc(N2CCN(C(=O)C(Cc3ccc(O)cc3)n3cc(C(N)C(C)CC)nn3)CC2)n1 (stereo not given)	.	.	.	.	-	.
Nc1nnc(CC(=O)N/N=C/c2ccc(-c3ccc(Cl)cc3Cl)o2)s1	-	38	-	-	.	-
Cc1ccc2nc(C(Cl)(Cl)Cl)nc(NN=Cc3ccncc3)c2c1	.	.	.	.	-	.
SMILES	FadD28 binding	GDH-TPI counter	Mtb FBA inh	Rv3671c inh	Mtb hypoxia rep	Mtb UGM inh
COc1ccc(Br)cc1C=NNC(=O)CNC(=O)C1COc2ccccc2O1 (stereo not given)	.	.	.	.	-	.
Cc1ncc(CN2CCC(C(=O)Nc3ccc(Oc4cccnc4)cc3)CC2)cn1	-	-	-	-	.	-
COC(=O)c1ccc2c(c1)NC1=C(C(=O)CC(C)(C)C1)C(c1ccncc1)N2 (stereo not given)	-	31	-	-	-	-
CC(=NNC(=O)c1cc(C)oc1C)c1ccc2c(c1)OCO2	.	.	.	.	-	.
COc1ccc(/C=N/N2C(=N)SCC2=O)cc1	-	48.8	-	-	.	-
Cc1nnsc1C(=O)NN=Cc1c(F)cccc1Cl	.	.	.	.	-	.
CCC=CC(=O)N1CC2(CC(c3cccc(NC(=O)CC)c3)=NO2)CC1C(N)=O (stereo not given)	.	.	.	.	-	.
CSc1ccc(C=NNc2ccc(S(=O)(=O)Nc3ccccc3C(=O)O)cc2[N+](=O)[O-])cc1	-	-	-	-	-	-
CCCNC(=O)N1C2CCC1C(C(=O)OC)=C(c1cccc(C#N)c1)C2 (stereo not given)	.	.	.	.	-	.
Cc1c(/C=C/C(=O)c2ccc(O)cc2)cnn1C	-	39	-	-	.	-
COC(=O)C(NC(=O)c1ccccc1)C(C)O (stereo not given)	.	.	.	.	-	.
CCC(=O)Nc1ccc(C(=O)NN=Cc2cc(Br)c(OC)cc2OC)cc1	.	.	.	.	-	.
Cc1cc(C)cc(N(CC(=O)NC2CCCCC2)C(=O)CNC(=O)c2ccco2)c1	-	-	-	-	-	-
COc1cc(C=Nn2c(C3CCCCC3)n[nH]c2=S)cc(Br)c1O	.	.	.	.	-	.
O=C(O)c1ccc(/C=N/NC(=O)c2ccc(NS(=O)(=O)c3cccs3)cc2)cc1	-	74	-	-	.	-
Cc1ccc(C)c(-n2c(=O)c(C#N)cc3c(=O)n4ccccc4nc32)c1	-	-	133	-	-	-
COc1cc(/C=N/NC(=O)CNC(=O)c2ccncc2)ccc1O	-	-	-	-	.	-
CC12CCCC(=O)C1CCC(=Cc1ccco1)C2=O (stereo not given)	-	32	-	.	.	.
O=C(Cn1nnc(-c2ccc(F)cc2)n1)Nc1cccc(S(=O)(=O)N2CCCC2)c1	-	-	-	-	35	-
Cc1ccc(S(=O)(=O)NCCC(=O)NC(C)c2ccccc2)cc1 (stereo not given)	-	-	-	-	-	-
CCCN(CC(=O)Nc1ccccc1C)C(=O)c1ccc(C(=O)c2ccccc2)cc1	-	-	-	-	-	-
O=C(CNC(=O)c1cccs1)NN=Cc1ccc(Cl)cc1	.	.	.	.	-	.
O=C(CNC(=O)c1ccc2c(c1)OCCO2)NN=Cc1ccc(O)cc1O	.	.	.	.	-	.
Cc1ccc(Nc2ccc(N)cc2S(=O)(=O)O)cc1	85	-	-	-	-	-
CCn1c(O)c(N=NC(=O)CNC(=O)c2cccnc2)c2ccccc21	-	37	-	.	.	.
SMILES	FadD28 binding	GDH-TPI counter	Mtb FBA inh	Rv3671c inh	Mtb hypoxia rep	Mtb UGM inh
CCOc1ccc(-c2nc(C#N)c(NCC3CCCO3)o2)cc1 (stereo not given)	-	-	177	-	-	-
CNc1ccc(-c2ccccc2OC)cn1	-	-	114	.	.	.
CCCc1c(C(=O)N/N=C/c2ccc(C)o2)nnn1-c1nonc1N	-	42	-	.	.	.
CCC1(C)Cc2ccccc2-c2nc(NCCCO)n(C)c(=O)c21 (stereo not given)	-	-	163.4	-	-	-
S=c1[nH]nc(C2CCCCC2)n1/N=C/c1cccc(Br)c1	-	-	-	-	.	-
Cc1ccc(C)c(S(=O)(=O)Nc2ccccc2C(=O)Nc2cc(C)on2)c1	-	-	135	-	-	-
COc1ccc(NC(=O)NC(CCSC)C(=O)O)cc1Cl (stereo not given)	.	.	.	.	-	.
O=c1oc2c(CN3CCOCC3)c(O)c(Cl)cc2c2c1CCC2	-	-	.	.	.	.
O=[N+]([O-])c1cc(-c2ccc(C=Nn3cnnc3)o2)cc([N+](=O)[O-])c1	.	.	.	.	43	.
Cn1c(=O)c(/C=C/c2ccccc2)nc2ccccc21	-	-	-	-	-	-
COc1ccc(NCC(=O)NN=C(C)c2cc3ccccc3o2)cc1	.	.	.	.	-	.
O=C1CSC(=S)N1N=Cc1ccc2c(c1)OCCO2	.	.	.	.	-	.
CC(Oc1ccc2oc(-c3ccccc3)c(C(=O)O)c2c1)C(=O)O (stereo not given)	-	-	+	-	-	-
COc1ccc(C2CC(=O)C=C(c3cc(Br)ccc3OC)C2)cc1 (stereo not given)	.	.	.	.	-	.
